Screening results (PubChem BioAssay)
Mtb FBA inh – inhibits M. tuberculosis FBA enzyme | P9WQA3 | purified M. tuberculosis FBA, fluorescence read-out | inhibition, % at 1 µM | 2.3% of 360,000 active | AID 588726; in the data active = inhibition above about 27%;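 also: 0% = vehicle and 100% = reference inhibitor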
GDH-TPI inh – inhibits GDH-TPI coupling enzymes, artifact for Mtb FBA screen. GDH-TPI coupled enzyme counterscreen, NADH absorbance. inhibition, % at 4.8 µM. 1.2% of 360,000 active; in the data active = inhibition above about 30%;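 also: 0% = DMSO wells and 100% = wells lacking the enzyme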
PrP UTR inh – inhibition of PrP 5' UTR reporter expression; 0.35% of 340,000 active; AID 488862; cell-based PrP 5' UTR mRNA reporter, plate reader; inhibition, % (test concentration not listed); in the data active = inhibition above about 52%; also: 0 = median of the neutral control wells
Y pestis TopoI – blocks Yersinia pestis topoisomerase I activity | Y. pestis Topo-I cleavage product accumulation, plate reader | activity, % at 10 µM | 0.064% of 360,000 active; in the data active = activity above about 50%, passing the limit was not always enough
Mtb hypoxia inh – inhibitors of hypoxia-regulated fluorescent reporter in Mycobacterium tuberculosis | M. tuberculosis hypoxia-regulated fluorescent reporter, fluorescence | 0.1% of 300,000 active | fluorescence inhibition, % (test concentration not listed); in the data active = fluorescence inhibition mostly above about 23%, no sharp cut-off; inactive = mostly below about 17%
PrPC TRFRET – cell surface PrPC inhibition, primary TR-FRET screen; 0.43% of 370,000 active; P04156; TR-FRET read-out; AID 720596; inhibition, % at 13.8 µM; in the data active = inhibition above about 24%; also: 0% = median of the test wells and 100% = reference compound wells
PrPC confirm – confirmation of inhibitors of cell surface human prion protein. shares compounds with PrPC TRFRET. inhibition, % at 13.8 µM. 65% of 1,500 active. AID 743200. cell surface PrPC level, TR-FRET; in the data active = inhibition above about 25%
LD9 tox – kills or reduces viability of LD9 cells in PrPc counter-screen; AID 743201; shares compounds with PrPC TRFRET; LD9 cells cytotoxicity, luminescence viability; inhibition, % at 13.8 µM; 29% of 1,500 active; in the data active = inhibition above about 9.5%
* marks the source's active call; other numbers are inactive results; nt = no result shown. Sampled rows, rich in hits. Any-hit rate of the full collection: about 3.8%.

SMILES	Mtb FBA inh	GDH-TPI inh	PrP UTR inh	Y pestis TopoI	Mtb hypoxia inh	PrPC TRFRET	PrPC confirm	LD9 tox
COc1cccc(OC(=O)CSc2nnc(-c3ccccc3Br)o2)c1	0.6	9.1	-24.9	17.1	16.4	32.4*	38.2*	1.4
COc1cc(C(=O)Nc2nc3ccc(S(C)(=O)=O)cc3s2)cc(OC)c1C	9.9	22.5	-10.6	-2.1	6.3	10.0	nt	nt
NC(=O)c1nn(-c2cccc(Cl)c2)c(=O)cc1O	-0.1	10.0	-11.4	17.5	4.5	48.9*	48.7*	-7.6
Cc1c(Cl)cccc1Nc1ccccc1C(=O)O	3.6	9.2	-1.4	-6.7	-6.6	8.1	nt	nt
CC(C)=CCC[C@@]1(C(=O)O)[C@H]2CC=C(CO)[C@@H]1CC/C(C)=C/CC/C(C)=C/C2	nt	nt	nt	nt	nt	24.4*	27.1*	11.8*
O=C1C(=O)c2cccnc2-c2ncccc21	-59.7	nt	nt	nt	nt	30.8*	61.9*	98.7*
CC(=O)[C@@]1(O)CCC2C3CC=C4CC(O)CC[C@]4(C)C3CC[C@@]21C (stereo partly specified)	nt	nt	nt	nt	6.5	nt	nt	nt
CC(C)N(C(=O)[C@H]1C[C@H](CC(=O)NC(C)(C)C)C(=O)N2CCc3c([nH]c4cc(-c5ccco5)ccc34)[C@]12C)C(C)C	20.9	-8.1	-10.4	30.8	-0.3	2.7	nt	nt
COc1ccc(NC(=O)c2cccc([N+](=O)[O-])c2)cc1	-7.9	2.7	-32.8	-9.4	-2.7	-13.3	nt	nt
COc1ccc(CNC(=O)c2sc(=O)n(Cc3cc(Cl)ccc3OC)c2C)cc1	4.5	12.0	nt	30.8	nt	-4.8	nt	nt
C=CCn1c(=O)c2ccccc2n2c(SCC(N)=O)nnc12	0.7	4.5	-17.3	0.5	nt	35.8*	35.5*	2.1
Cc1cccc(NC(=S)NCc2ccc3c(c2)cc(C)n3C)c1C	4.5	9.1	-4.5	6.6	1.4	27.9*	4.6	0.7
N#C/C(=C(/O)COC(=O)CSc1ccc(Cl)cc1)c1nc2ccccc2[nH]1	7.4	13.6	-12.8	-2.4	-7.5	26.9*	35.7*	62.6*
Cc1cc2cc(CNC(=O)Nc3cccc(Cl)c3)ccc2n1C	-1.9	13.2	-28.8	-19.1	4.5	35.4*	44.0*	-1.6
O=Cc1s/c(=N\S(=O)(=O)c2ccccc2)n(CCCCl)c1Cl	-2.0	-4.6	-43.0	6.8	nt	75.8*	95.5*	89.7*
CCOC(=O)CN1C(=O)NC(c2ccco2)C(C(=O)OC)=C1C (stereo unspecified)	nt	nt	nt	nt	12.0	nt	nt	nt
CCC(C)(C)n1nnnc1CN1CCC(c2nc3ccc(C)cc3[nH]2)CC1	4.2	10.8	-5.3	3.2	-4.4	32.5*	32.1*	0.7
Cc1cc(C)n2cc(CSc3ccc(Br)cc3)nc2n1	8.0	1.2	-19.9	7.5	-8.4	10.3	nt	nt
O=C(Oc1ccccc1/C=C\C(=O)c1cc2ccccc2o1)c1ccccc1	0.0	7.4	-100.2	4.4	12.1	-11.5	nt	nt
Cc1cccc(Nc2ncnc3ccc(Br)cc23)c1	-4.3	17.0	6.6	1.5	12.7	25.8*	30.8*	-0.7
CCOc1c(C)cnc2c1c(=O)n(Cc1ccccc1Cl)c(=O)n2C	-0.2	-2.6	-25.0	-9.0	16.4	5.8	nt	nt
CN(N=Cc1ccncc1)c1cnc2ccccc2n1	nt	nt	nt	nt	0.4	nt	nt	nt
CCN1C(Nc2ccccc2)=NCC1C (stereo unspecified)	nt	nt	nt	nt	5.8	nt	nt	nt
COCCCn1c(C(=O)Nc2ccc3c(c2)OCO3)cc2c(=O)n3cccc(C)c3nc21	1.5	11.9	nt	5.9	nt	-4.2	nt	nt
COc1cc2nc(C3CCC3)n(NC(=O)C3CCCC(OC)C3)c(=O)c2cc1OC (stereo unspecified)	0.5	-7.7	-14.7	7.5	0.8	-0.3	nt	nt
SMILES	Mtb FBA inh	GDH-TPI inh	PrP UTR inh	Y pestis TopoI	Mtb hypoxia inh	PrPC TRFRET	PrPC confirm	LD9 tox
COc1cccc2c(NCc3ccccc3)nc(-n3c(N)nc4ccccc43)nc12	nt	nt	nt	nt	nt	70.0*	49.3*	98.2*
Oc1ccc2ccc3[nH]cnc3c2c1	0.2	0.3	-14.9	3.0	nt	32.5*	6.4	-7.3
CCOC(=O)c1c(C)[nH]c(C(=O)OCC(=O)Nc2sccc2C(N)=O)c1C	1.0	5.2	-44.3	1.6	8.2	33.1*	17.5	44.0*
COc1ccccc1/C=N/NC(=O)c1nnn(-c2nonc2N)c1-c1ccccc1	-1.2	14.3	-10.0	0.1	nt	-4.3	nt	nt
O=C(Nc1ccc2c(c1)OCO2)c1cccc(S(=O)(=O)N2CCCC2)c1	-0.1	9.3	-37.5	-12.1	-2.8	16.1	nt	nt
COc1ccccc1/C=C/C(=O)Nc1cccc(C(C)=O)c1	4.0	19.5	-3.3	-1.1	12.3	6.5	nt	nt
COc1cc(C=NNC(=O)c2cnccn2)ccc1O	nt	nt	nt	nt	-4.7	nt	nt	nt
CCOc1ccc(NC(=O)C2CCCN(S(=O)(=O)c3ccc4c(c3)C(C)(C)C(=O)N4C)C2)cc1 (stereo unspecified)	0.8	5.2	nt	13.4	nt	39.2*	32.7*	-4.2
COc1ccc(-c2csc(NC(=O)c3ccccc3NS(=O)(=O)c3ccc(F)c(F)c3)n2)cc1	2.9	14.7	-35.3	-12.3	-5.0	31.9*	44.1*	38.1*
O=C(NNC(=O)C(c1ccccc1)c1ccccc1)c1ccccn1	0.6	3.8	28.5	-9.1	-4.1	34.2*	22.7	43.0*
COc1cccc(CN2CCN(C(=O)c3cc(-c4ccncc4)nc4ccc(C)cc34)CC2)c1	-0.8	6.2	-13.0	31.1	2.4	-7.7	nt	nt
CCOC(=O)c1ccc(NC(=O)c2nc[nH]c2C(=O)NC(C)C(=O)OC(C)(C)C)cc1 (stereo unspecified)	nt	nt	nt	nt	-8.0	nt	nt	nt
Cc1cc(NC(=O)COc2ccc3ccccc3c2Br)no1	-1.5	-7.3	-67.5	35.9	5.1	80.5*	101.0*	-2.0
O=c1c2[nH]c3ccc(Cl)cc3c2ncn1CCN1CCCCC1	1.9	-3.5	-19.1	-3.8	17.7	-5.8	nt	nt
Brc1ccc2ncnc(NCc3ccccc3)c2c1	-5.2	10.4	14.5	0.7	nt	47.6*	50.2*	12.5*
N#CC(C(=O)C12CC3CC(CC(C3)C1)C2)c1nc2ccccc2[nH]1 (stereo unspecified)	2.7	25.4	-26.6	8.3	2.2	34.6*	23.9	0.4
COc1cc(C=NNC(=O)c2cccc(Cl)c2)ccc1Oc1ccc([N+](=O)[O-])cn1	nt	nt	nt	nt	-1.1	nt	nt	nt
Cc1cc2cc(CNC(=O)c3cccc([N+](=O)[O-])c3)ccc2n1C	-3.1	5.3	-23.9	-1.9	6.9	36.8*	-5.3	-4.7
NC(=O)c1ccsc1NC(=O)COC(=O)c1ccccc1F	2.0	1.4	-9.8	-1.2	2.2	-4.8	nt	nt
Cc1cc2cc(CNC(=S)Nc3ccc(OC(F)(F)F)cc3)ccc2n1C	1.4	3.8	-5.8	-14.6	5.8	27.1*	33.8*	-4.5
COc1ccc(N2CCN(c3cc(C)nc4ccc(OC)cc34)CC2)cc1	0.7	-0.8	-5.8	14.8	16.1	-4.0	nt	nt
COc1ccc(NC(=O)N(C)CC2Oc3ccc(NC(=O)Cc4ccccc4)cc3CC(=O)N(C(C)CO)CC2C)cc1 (stereo unspecified)	nt	nt	nt	nt	5.1	nt	nt	nt
COc1ccc(CNC(=O)C(C)C2C[C@@]2(C)C(NC(=O)OCc2ccccc2)c2ccccc2)cc1OC (stereo partly specified)	nt	nt	nt	nt	7.2	nt	nt	nt
CSc1ncccc1C(=O)Nc1nc(C(C)(C)C)cs1	0.4	10.9	6.8	-4.3	-7.6	26.6*	26.6*	-5.0
